# Only some compounds are listed: those with a hit (about 0.51% of all), similar ones and a draw of the others.
# Vif-A3G inh – qHTS for Inhibitors of Vif-A3G Interactions: qHTS; HeLa A3G-eYFP + Vif (tagged APOBEC3G with the HIV-1 protein that degrades it), YFP fluorescence, overnight; Potency, µM (titrated, usually from 46.1 µM), for inactives: top-dose activity, negative = active, actives largely listed as inhibitors; hit rate 0.076% among 410,000; AID 602310, 2012; note: % is set by controls: 0 for no effect and ±100 for the full control effect; nearly all actives have a fitted effect of over 60% in size
# Target sequence (Q9HC16 whole entry, looked up): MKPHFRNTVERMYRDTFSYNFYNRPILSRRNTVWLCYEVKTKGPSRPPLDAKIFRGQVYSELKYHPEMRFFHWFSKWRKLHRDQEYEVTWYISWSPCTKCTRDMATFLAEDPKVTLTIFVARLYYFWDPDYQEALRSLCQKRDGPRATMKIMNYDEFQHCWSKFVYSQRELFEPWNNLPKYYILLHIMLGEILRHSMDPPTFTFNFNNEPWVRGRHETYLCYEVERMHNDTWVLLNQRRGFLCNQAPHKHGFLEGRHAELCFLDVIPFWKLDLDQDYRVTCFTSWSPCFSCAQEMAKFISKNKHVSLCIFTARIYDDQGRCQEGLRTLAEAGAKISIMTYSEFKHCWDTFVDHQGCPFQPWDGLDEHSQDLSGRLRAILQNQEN
#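 HeLa cells stably expressing Vif and C-terminally eYFP-tagged A3G, seeded overnight at 37 deg C, then exposed to compound by pintool overnight at 37 deg C. Rise in yellow fluorescence (Ex 488/Em 500-530, Acumen) marks blocked Vif-driven A3G degradation.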
# Vif-APOBEC3F blk – qHTS for Inhibitors of Vif-A3F Interactions: qHTS. HeLa A3F-eYFP + Vif (tagged APOBEC3F with the HIV-1 protein that degrades it), YFP fluorescence increase. Potency, µM (series often up to 46.1 µM), for inactives: top-dose activity, negative = active. hit rate 0.2% among 390,000. AID 602313, 2012; note: % of control where 0% means no effect; nearly all actives have a fitted effect of over 65% in size
#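 HeLa cells stably expressing A3F-eYFP plus Vif, plated and incubated overnight at 37 deg C, then exposed to compounds overnight at 37 deg C. Blocked degradation read as raised yellow fluorescence (Ex 488/Em 500-530).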
# PINK1 expr mod – A Quantitative High throughput Screen to Identify Chemical Modulators of PINK1 Expression | PINK1 immunofluorescence, high-content cytometry, 24 h | hit rate 0.2% among 410,000 | AID 624263, 2012 | Potency, µM (highest dose often 76.6 µM), for the others: at the top dose activation (PINK1 increase), most hits filed as activators; active = well fitted activation curve with a large enough effect; inconclusive = small, poorly fitted or top-dose-only effect; cell line not stated here; note: % of control where 0% means no effect; nearly all actives have a fitted effect of over 65% in size
#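 Cells are seeded, rested 12 hours, then given compound at five concentrations or DMSO for 24 hours. After fixation, blocking and antibody staining, PINK1 amount and mitochondrial localization are scored; CCCP serves as control.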
# Epigenetic reg – Quantitative High-Throughput Screen for Regulators of Epigenetic Control. Potency, µM (highest dose often 53.9 µM), inactives show at the top dose GFP activation, most hits filed as activators. murine LDR cells, GFP reporter derepression, 30 h. hit rate 0.2% among 280,000. AID 1865, 2009; note: % of control where 0% means no effect; nearly all actives have a fitted effect of over 60% in size
#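 GFP-positive cell count by laser-scanning cytometry (objects 20–120 um) after 30 h, 37 C compound exposure of murine LDR cells; reporter is CMV-GFP integrated at a silenced locus, inducible by HDAC or DNMT inhibitors.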
# * = called active by the depositor; ? = inconclusive; · = not tested or not shown; ! = not active in a repeat; [ ] = remark or other dose. Unless noted, calls come from the whole dose curve; as a rule, active = well fitted curve in the direction sought with a large enough effect; inconclusive = small, poorly fitted or top-dose-only effect, or another doubt; inactive = no such curve, though single readings can be large; an effect the other way counts as inactive or inconclusive. Potency is the fitted concentration of half-maximal effect.
SMILES,Vif-A3G inh,Vif-APOBEC3F blk,PINK1 expr mod,Epigenetic reg
O=C1C2=C(Nc3ccccc3SC2c2ccccc2C(F)(F)F)c2ccccc21 (stereo unspecified),-12%,-15%,13µM*,0%
CCc1c(C)sc(NC(=O)CSc2nc3c(c(C(F)(F)F)n2)CCc2ccccc2-3)c1C#N,0%,-1%,16µM*,1%
COC(=O)[C@H]1[C@H]2C[C@@H]3c4[nH]c5cc(OC)ccc5c4CCN3C[C@H]2C[C@@H](OC(=O)c2cc(OC)c(OC)c(OC)c2)[C@@H]1OC,-13%,?,6%,22µM*
CCOC(=O)Cn1c(=O)c(-c2ccccc2N)nc2ccccc21,-4%,-13%,2%,1%
FC(F)(F)c1cnc2c(c1)[nH]c(=S)n2-c1ccc(Cl)cc1,2%,8%,40µM*,·
C=CCOc1ccc2cccc(/C=N/NC(=O)c3cc4cc([N+](=O)[O-])ccc4s3)c2c1,3%,?,20µM*,?
O=C1CC(C(=O)N2CCCC(c3nc(-c4ccncc4)ncc3-c3ccccc3)C2)C2(CCCCC2)O1 (stereo unspecified),·,·,1%,·
CCCN1C(=O)/C(=C/c2ccc(OCC(=O)OCC)cc2)NC1=S,-7%,-23%,7%,3%
C=CCN1C(=O)/C(=C/c2ccc(N(C)C)cc2)S/C1=N\c1nnc(CC)s1,·,·,·,13µM*
O=C(NCC1Cc2cccc(-c3cncnc3)c2O1)C1CC1 (stereo unspecified),·,·,-1%,·
CCOC(=O)C1C(=O)C=C(/C=C/c2ccc(N(C)C)cc2)CC1c1ccccc1 (stereo unspecified),?,2.8µM*,?,22µM*
COC(=O)c1cc(Cl)c(NC(=O)/C=C/c2ccc(Cl)cc2Cl)cc1OC,-6%,5%,14µM*!,-1%
Cc1cccn2c(=O)c3cc(C#N)c(=NC(=O)c4cccs4)n(CCCOC(C)C)c3nc12,-8%,25µM*,1%,?
C=CCNC(=S)N/N=C(\C)c1ccc(OC)cc1,1%,10µM*,1%,?
CCN(CC)C(=S)SSC(=S)N(CC)CC,-10%,8%,1%,0.25µM*
O=C(NC(=S)Nc1ccc(F)c(Cl)c1)C1CC1,0%,-19%,4%,·
CCCN1C(=O)S/C(=C\c2ccc(N3CCOCC3)o2)C1=O,?,?,9%,11µM*
O=C(Cc1ccccc1)N/N=C/c1ccc(-c2ccc([N+](=O)[O-])cc2)o1,7.9µM*,?,7.9µM*,?
N=c1c(S(=O)(=O)c2ccc(Cl)cc2)cc2c(=O)n3ccccc3nc2n1Cc1cccnc1,?,?,40µM*,·
Nc1ccc2nc3c(=O)n(CCc4ccccc4)c(=O)[nH]c3nc2c1,?,?,1%,6%
COc1ccc2c(c1)c1nc3ccccc3nc1n2Cc1ccc(OC(C)C)c(OC)c1,-27%,22µM*,5%,?
O=C(c1ccco1)N(Cc1cc2cc3c(cc2nc1N1CCOCC1)CCC3)CC1CCCO1 (stereo unspecified),·,·,0%,·
Cc1c(N2C(=O)/C(=C/c3ccccc3)SC2=S)c(=O)n(-c2ccccc2)n1C,0%,6%,2%,0%
COc1ccccc1NS(=O)(=O)c1cc([N+](=O)[O-])ccc1N/N=C/c1c(C)[nH]c2ccccc12,?,?,9%[38.3 µM],?
CC(C)c1c(C(=O)N2CCN(CCO)CC2)cnn1-c1nccc(-c2cccs2)n1,·,·,0%,·
SMILES,Vif-A3G inh,Vif-APOBEC3F blk,PINK1 expr mod,Epigenetic reg
COc1cccc(Nc2cc(C)nc3nc(-c4ccc(Cl)cc4)nn23)c1,3%,7%,0%,-3%
Cc1nn(C)cc1CN1CCOc2ccc(CN3CCC(Oc4cccnc4)CC3)cc2C1,·,·,-1%,·
N#C/C(=C\C=C\c1ccccc1[N+](=O)[O-])C(=O)NCc1ccccc1,-23%,4%,0%,·
C=CCn1c(=O)/c(=C/c2cc(OC)c(OC)c(OC)c2)s/c1=C(/C#N)c1nc2ccccc2n1C,-8%,22µM*,2%,?
CCNc1ccc(Br)cc(C(=O)/C=C/c2ccc3c(c2)OCO3)c1=O,-29%,13µM*,0%,2%
CCOc1cc(N(CC)CC)ccc1/C=C(/C#N)c1nc2ccccc2[nH]1,?,3.5µM*,8%,7.9µM*
COc1ccc(-c2nc3cc(C)ccc3cc2CN(C(=O)c2ccc(C)s2)C2CC2)cc1OC,·,·,-1%,·
O=C(Cn1cc(S(=O)(=O)Cc2ccccc2F)c2ccccc21)NCc1ccccc1Cl,-1%,-3%,2%,-1%
CCCN1C(=O)/C(=C\C=C2/C=CN(CC)c3ccccc32)SC1=S,2%,1%,12%,0%
COc1ccc(-c2csc(NC(=O)c3ccccc3NS(=O)(=O)c3ccc(C)cc3)n2)cc1,-19%,-2%,14µM*,0%
C(=Cc1c[nH]c2ccccc12)c1ccc2ccccc2n1,?,25µM*,?,·
COc1ccc(OC)c(C(=O)N(Cc2cc3cccc(C)c3nc2N2CCC(O)CC2)C2CC2)c1,·,·,1%,·
c1ccc2c(Cc3c[nH]c4ccccc34)c[nH]c2c1,·,·,·,0%
CN1/C(=C/c2cccc[n+]2C)Sc2ccccc21,?,?,18µM*,·
CCOC(=O)NC(=O)CSc1nc(C)cc(C(F)(F)F)c1C#N,-30%,?,-3%,1%
CCN1/C(=C/C(C)=O)Sc2ccc(OC)cc21,-2%,-1%,1%,-1%
Cc1ccc(SCC(=O)Nc2cc([N+](=O)[O-])ccc2O)cc1,-5%,7%,16µM*,1%
COCCC1CCCCN1Cc1nc(N2CCCC2)c2cc(OC)c(OC)cc2n1 (stereo unspecified),·,·,2%,·
COc1ccc(C(=O)N2CCCC(c3nc(SCc4ccccn4)ncc3C)C2)cc1F (stereo unspecified),·,·,0%,·
Cc1ncc2c(c1CNC(=O)c1ccccc1F)CCN(C(=O)c1[nH]c3ccc(Cl)cc3c1C)C2,·,·,4%,·
O=[N+]([O-])c1ccc(NS(=O)(=O)c2ccc(Cl)c(Cl)c2)cc1,-12%,·,16µM*,·
O=[N+]([O-])c1ccc(O)c(C(C#Cc2ccccc2)N2CCOCC2)c1 (stereo unspecified),-2%,3%,40µM*,0%
Cn1cccc1/C=C1\SC(=Nc2ccccc2)NC1=O,?,-7%,7%,3%
CCCC1=[N+](CC(=O)c2ccccc2)CCn2cccc21,-6%,1%,8%,1%
Cc1nc2sccn2c1CN1CCOc2ccc(CN3CCN(c4ccc(F)cc4)CC3)cc2C1,·,·,0%,·

# Screening data as filed in PubChem.
